CSC inhib: cancer stem cell inhibition; AID 2717; inhibition, % at 7.5 µM; cancer stem cell-like cells viability, luminescence; 1.1% of 300,000 active; in the data active = inhibition above about 75%; inconclusive = no clear call, values can overlap the other calls; tested in HMLE shEcad cells
MPTP block: permeability transition pore inhibition | 1.4% of 360,000 active | isolated mouse mitochondria, Ca2+ swelling absorbance, 30 min | inhibition, % at 10 µM;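 active = inhibition of 50% or more, scaled per plate between neutral and stimulator controls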;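 also: 0% = DMSO wells given calcium and 100% = 1 mM EGTA wells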
NR3A LBD binder: modulators (binders) of human NR3A ligand-binding domain | NR3A LBD differential scanning fluorimetry, Tm shift; 0% = protein alone, 100% = glycine-bound protein | Tm shift relative to glycine control, % at 25 µM | 2.5% of 340,000 active | AID 1259313;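 active = melting temperature shift of at least 10% of the positive control shift, at one fixed dose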
Mdm2 MdmX PPI: disrupts the human Mdm2-MdmX interaction. AID 485346. SaOS-2 split-luciferase Mdm2/MdmX complementation, luminescence. inhibition, % at 8 µM. 3% of 330,000 active. O15151+Q00987;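 active = inhibition of at least 50% at 8 µM in the primary screen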
Target sequence (O15151 whole entry, looked up): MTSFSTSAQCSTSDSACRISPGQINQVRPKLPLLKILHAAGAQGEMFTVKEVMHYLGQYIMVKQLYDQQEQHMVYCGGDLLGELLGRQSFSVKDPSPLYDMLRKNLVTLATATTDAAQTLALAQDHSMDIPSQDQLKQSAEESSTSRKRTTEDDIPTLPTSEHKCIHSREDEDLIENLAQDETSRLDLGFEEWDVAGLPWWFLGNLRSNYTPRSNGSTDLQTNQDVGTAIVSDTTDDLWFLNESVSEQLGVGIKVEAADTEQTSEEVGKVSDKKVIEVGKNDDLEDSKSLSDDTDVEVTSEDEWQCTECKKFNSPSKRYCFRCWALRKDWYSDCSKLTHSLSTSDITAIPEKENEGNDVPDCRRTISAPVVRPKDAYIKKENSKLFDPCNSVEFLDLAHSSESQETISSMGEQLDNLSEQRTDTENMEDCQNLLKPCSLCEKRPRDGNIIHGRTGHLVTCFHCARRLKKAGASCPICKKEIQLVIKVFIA
Target sequence (Q00987 whole entry, looked up): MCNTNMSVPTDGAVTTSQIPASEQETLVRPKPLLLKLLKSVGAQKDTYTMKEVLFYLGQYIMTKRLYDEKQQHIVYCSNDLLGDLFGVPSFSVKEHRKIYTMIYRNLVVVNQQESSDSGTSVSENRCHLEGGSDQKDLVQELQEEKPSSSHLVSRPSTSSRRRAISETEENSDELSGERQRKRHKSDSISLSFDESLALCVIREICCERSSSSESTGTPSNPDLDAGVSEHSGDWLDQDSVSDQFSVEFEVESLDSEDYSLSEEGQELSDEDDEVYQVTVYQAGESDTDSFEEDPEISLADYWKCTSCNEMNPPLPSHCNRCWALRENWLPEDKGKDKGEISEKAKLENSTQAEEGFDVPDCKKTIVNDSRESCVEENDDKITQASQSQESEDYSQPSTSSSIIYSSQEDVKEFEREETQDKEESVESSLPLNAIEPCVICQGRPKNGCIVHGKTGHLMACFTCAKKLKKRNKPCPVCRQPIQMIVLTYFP
Gli-Sufu block: Gli-Sufu pathway antagonism; 0.74% of 340,000 active; inhibition, % at 5 µM; Sufu-KO-LIGHT fibroblasts, Gli luciferase reporter luminescence;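 active = inhibition above about 55%, limit read from the data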;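 also: 0% = DMSO-treated cells and 100% = wells with medium but no cells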
Beta apoptosis: blocks beta cell apoptosis. INS-1E cytokine-induced death, ATP luminescence, 48 h; percent of positive-control rescue, neutral wells zero. protection from apoptosis, % (no concentration beside the values). 0.8% of 300,000 active. AID 435005;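 active = Every replicate reaches about 75%, or at least half do and their mean reaches it too, limit read from the data; inconclusive = At least half of replicates reach the limit but their mean does not; inactive = Under half of replicates reach the limit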;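 also: 0% = cytokine-treated negative control wells and 100% = positive control rescue; higher means more ATP so stronger rescue from cytokine killing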
Active calls of the source: *; ? = inconclusive; . = no result shown. Rows were chosen to be rich in hits. Some 6.6% of all compounds tested hit in one or more screens of this group.

SMILES | CSC inhib | MPTP block | NR3A LBD binder | Mdm2 MdmX PPI | Gli-Sufu block | Beta apoptosis
CCCCNC(=S)N(C)/N=C/c1c(F)c(F)c(F)c(F)c1F | 47 | 3 | 20* | 0 | 5 | 0
CCC(=O)N1c2ccc(S(=O)(=O)N3CCN(CC)CC3)cc2CC1C (stereo unspecified) | -6 | 0 | 1 | 4 | 6 | 0
Cc1ccc(OCC(=O)N2CCCCC2)c(Br)c1 | -14 | 0 | 17* | -22 | -29 | -6
CCOc1ccc(C(=O)Nc2ccc(C(=O)N3CCOCC3)cc2)c(OCC)c1 | -18 | 0 | 2 | -12 | 14 | -4
CC(=O)Oc1ccc2c(=O)c(-c3nc4ccccc4s3)coc2c1 | 84* | 6 | 0 | -84 | -60 | -1
CC(=O)Nc1ccc(-c2cn3cc(C)ccc3n2)cc1 | -10 | 0 | 20* | -56 | -83 | -3
COCCCN=C1NN=C(c2cc(C)n(Cc3ccco3)c2C)CS1 | 0 | 8 | 0 | 39 | -28 | -12
COc1cc(/C=N/NC(=O)c2ccc3nc[nH]c3c2)ccc1O | -4 | 2 | 26* | 16 | 11 | -3
CC(C)=CCc1c(O)ccc(C(=O)Cc2ccccc2)c1O | 97* | 7 | 18* | 23 | -1 | 8
CC(=O)Nc1ccc(S(=O)(=O)Nc2nc3ccccc3s2)cc1 | . | 0 | -8 | -5 | 3 | -11
COC(=O)c1c(NC(=O)c2ccccc2)sc2c1CC(C)(C)OC2 | 80* | 2 | 2 | -9 | -20 | -2
C#CCNS(=O)(=O)c1ccc(F)cc1Br | . | -2 | 0 | . | -32 | .
N#CC1=C(N)OC2=C(C(=O)CCC2)C1c1cc2c(cc1Cl)OCO2 (stereo unspecified) | -1 | 0 | -1 | 9 | 1 | -8
O=C(NCc1ccccc1Cl)C1CCCN(S(=O)(=O)c2cccc3nsnc23)C1 (stereo unspecified) | -6 | 1 | 2 | 6 | -4 | 5
COc1ccc(C(=O)Nc2nc3c(s2)Cc2cc(OC)ccc2-3)cc1 | 4 | 1 | 11* | -13 | -42 | 11
O=C(Nc1ccc2c(c1)OCO2)c1cccc2c1C(=O)N(Cc1cccnc1)C2 | -8 | 2 | -1 | -1 | -12 | 3
CCN(Cc1ccccc1)c1ccc(/C=N/NS(=O)(=O)c2cccc([N+](=O)[O-])c2)cc1 | 3 | 5 | 10* | -4 | -5 | -10
O=C(CSc1nc(C(F)(F)F)cc(=O)[nH]1)N1CCC(Cc2ccccc2)CC1 | 27 | 3 | 13* | 32 | 28 | .
COc1ccc(CNC(=O)Cc2csc(Nc3nc(=S)[nH]c4ccccc34)n2)cc1 | -7 | 0 | 2 | 14 | 25 | 11
CCCCNC(=O)C(=O)Nc1ccc2c(c1)N(S(=O)(=O)c1cccs1)CCC2 | . | -1 | . | . | . | .
Cc1[nH]c2ccccc2c1/C=N/Nc1ccc(F)cc1F | 49 | . | . | . | . | -3
COc1ccc(Cn2cc(CN3CCc4onc(-c5ccc(Br)cc5)c4C3=O)nn2)cc1 | . | 2 | . | . | . | .
CCCCn1c(N)c(N(CC(C)C)C(=O)c2ccc(F)c(S(=O)(=O)N3CCOCC3)c2)c(=O)[nH]c1=O | . | -2 | 2 | 32 | -10 | 3
CC1CCCCN1c1cc(C#N)c(C#N)cc1[N+](=O)[O-] (stereo unspecified) | 81* | 0 | 0 | -8 | 8 | 7
COc1cc(-c2oc3cc(O)cc(O)c3c(=O)c2O[C@@H]2O[C@H](COC3O[C@@H](C)[C@H](O)[C@@H](O)[C@H]3O)[C@@H](O)[C@H](O)[C@H]2O)ccc1O (stereo partly specified) | -19 | 0 | 13* | 2 | -14 | -4
SMILES | CSC inhib | MPTP block | NR3A LBD binder | Mdm2 MdmX PPI | Gli-Sufu block | Beta apoptosis
Cc1ccc(OCCCCN(C)Cc2ccccc2)c(Br)c1 | 94* | 4 | -1 | -4 | 25 | 1
CC(=O)c1cccc2c1OC(C)C(=O)N2Cc1ccc(Cl)cc1 (stereo unspecified) | . | 0 | . | . | . | .
O=C(Cc1ccccc1)NNC(=O)Nc1cccc(Cl)c1 | -5 | 0 | 3 | 17 | -2 | -10
Cc1ccc(/C=N/NC(=O)c2ccc3c(c2)OCCO3)s1 | 92* | 4 | 0 | 16 | -19 | 8
COc1cccc(C(C)NC(=O)Nc2cc(Cl)ccc2OC)c1 (stereo unspecified) | 7 | -1 | 2 | 23 | -3 | -8
CCN1CCN(C(=O)c2cc(S(=O)(=O)N3CCCCC3)ccc2Cl)CC1 | 5 | 0 | -2 | 18 | 5 | -1
CCOc1ccc(S(=O)(=O)Nc2cccc(OC)c2)cc1 | . | 1 | 11* | 2 | 5 | -4
CCCN(C)C1CN(Cc2cn(Cc3cc(C)cc(C)c3)nn2)S(=O)(=O)C1 (stereo unspecified) | . | 1 | . | . | . | .
CC1=Nc2ccccc2/C1=C\c1nc(-c2ccc(F)cc2)oc1O | 8 | 8 | 30* | 13 | 3 | -5
O=[N+]([O-])c1cccc(-c2cc3ccccc3[nH]2)c1 | 2 | 1 | 34* | 16 | 8 | 0
COc1ccc(-n2c(C)cc(/C=C3\SC(=S)NC3=O)c2C)cc1 | 10 | 14 | -3 | -30 | -13 | 6
COc1ccccc1-c1csc(C(C)(O)c2cccc(F)c2)n1 (stereo unspecified) | . | 1 | . | . | . | .
COc1ccc(Oc2nc(C(F)(F)F)nc3ccccc23)cc1 | 4 | -1 | 23* | 13 | 4 | 4
COc1ccc(C/C(N)=N/OC(=O)C(c2ccccc2)c2ccccc2)cc1OC | 32 | -1 | 2 | 46 | -5 | -1
CCc1ccc2oc(=O)cc(CN3CCOCC3)c2c1 | -5 | 0 | 10* | 9 | 0 | -11
Cc1ccc2c(c1)C(=O)CC(c1ccccc1)S2 (stereo unspecified) | . | 0 | 13* | . | -90 | .
O=[N+]([O-])c1cccnc1N1CCC(c2cc(-c3ccc(Cl)cc3Cl)n[nH]2)CC1 | 106* | -6 | 4 | 25 | -10 | 1
Cc1cc(C)c(NC(=S)N(CCc2ccncc2)C(C)C)c(C)c1 | -10 | 1 | -3 | 2 | 15 | -4
O=C(NCCO)c1ccc2[nH]c3c(c2c1)CCCC3 | . | -1 | 2 | -11 | 12 | .
O=C(O)c1cc(NN=Nc2cccc(S(=O)(=O)O)c2)cc([N+](=O)[O-])c1 | 6 | -2 | 10* | -2 | 10 | 2
CCOc1ccc(N=C2SC(C(=O)Nc3ccccc3C#N)C(N)=C2C(=O)Nc2ccc(Cl)cc2)cc1 (stereo unspecified) | 16 | 23 | 27* | -4 | 2 | 5
CN1/C(=C\C(=O)C[n+]2cccc(Br)c2)C(C)(C)c2ccccc21 | 19 | 0 | 2 | 16 | -1 | 100*
Nc1ccc(-c2nc3c(Cl)cc(N)cc3[nH]2)cc1 | 16 | 0 | 10* | 40 | . | 28
